Our source for the activity increase over dofetilide control, less the hit threshold values is PubChem BioAssay AID1835 (Johns Hopkins Ion Channel Center, 2009).

The campaign covered roughly 2,400 compounds. About 750 (31%) were called active.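 The calls were made as follows: active = median signal gain over dofetilide-blocked control wells reaching their mean plus 3 SD, so readout 1 at least 0; inactive = the rest.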 The list shows a part of the results.

The target in the assay is Voltage-gated inwardly rectifying potassium channel KCNH2 (Homo sapiens) (UniProt Q12809). The assay can be described thus: modulators restoring hERG flux under dofetilide – cell-based, thallium flux, duplicate retest, dofetilide IC70, confirmation (AID 1835). Conditions: hERG cell line, FluxOR thallium flux, dofetilide-blocked; at 10 µM; stronger effect = higher value. For orientation: hERG is a cardiac potassium channel; its block is linked to QT prolongation.
Chain of Voltage-gated inwardly rectifying potassium channel KCNH2 (Homo sapiens) (Q12809 whole entry, looked up): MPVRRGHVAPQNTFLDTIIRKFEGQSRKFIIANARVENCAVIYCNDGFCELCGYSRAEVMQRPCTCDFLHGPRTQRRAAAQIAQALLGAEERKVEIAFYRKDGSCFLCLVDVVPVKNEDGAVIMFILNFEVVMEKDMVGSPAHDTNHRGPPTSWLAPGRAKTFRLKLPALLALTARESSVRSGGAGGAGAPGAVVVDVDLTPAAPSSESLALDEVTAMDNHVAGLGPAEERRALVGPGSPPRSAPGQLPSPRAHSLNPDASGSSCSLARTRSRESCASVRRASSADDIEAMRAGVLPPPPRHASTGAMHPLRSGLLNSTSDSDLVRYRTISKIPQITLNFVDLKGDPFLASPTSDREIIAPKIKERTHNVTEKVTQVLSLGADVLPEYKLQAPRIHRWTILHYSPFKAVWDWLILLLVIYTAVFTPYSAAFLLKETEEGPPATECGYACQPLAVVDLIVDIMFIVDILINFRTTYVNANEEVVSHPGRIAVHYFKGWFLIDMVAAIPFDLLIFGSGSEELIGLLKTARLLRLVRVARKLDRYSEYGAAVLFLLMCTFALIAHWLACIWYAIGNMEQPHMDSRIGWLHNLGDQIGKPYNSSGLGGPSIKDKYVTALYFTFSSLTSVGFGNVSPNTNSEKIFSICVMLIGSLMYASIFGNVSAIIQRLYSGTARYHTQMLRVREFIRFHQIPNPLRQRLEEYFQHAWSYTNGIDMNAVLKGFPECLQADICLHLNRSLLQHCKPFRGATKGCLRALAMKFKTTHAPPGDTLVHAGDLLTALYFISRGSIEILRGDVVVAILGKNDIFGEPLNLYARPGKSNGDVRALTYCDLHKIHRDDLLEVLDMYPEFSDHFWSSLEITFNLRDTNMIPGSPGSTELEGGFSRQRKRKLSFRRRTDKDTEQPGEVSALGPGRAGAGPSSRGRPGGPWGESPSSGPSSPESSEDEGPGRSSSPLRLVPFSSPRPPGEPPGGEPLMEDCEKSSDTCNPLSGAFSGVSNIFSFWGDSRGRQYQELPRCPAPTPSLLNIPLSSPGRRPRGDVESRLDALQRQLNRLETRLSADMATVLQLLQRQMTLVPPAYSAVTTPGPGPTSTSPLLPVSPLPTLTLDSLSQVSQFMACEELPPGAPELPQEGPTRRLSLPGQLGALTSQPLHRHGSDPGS
For the compound `O=C(OCc1ccccc1)C1=NNC2C(=O)N(c3ccc(Br)cc3)C(=O)C12` (stereo unspecified), the activity increase over dofetilide control, less the hit threshold was -2% (inactive). Then `CCN(CCCn1c(=S)[nH]c2ncccc2c1=O)c1ccccc1`, with -2% (inactive).

With `COc1ccc(Br)cc1CNc1ccccc1`, the activity increase over dofetilide control, less the hit threshold is -21% (inactive). Then `CCc1ccc2nc(NC(=O)c3cc(C)on3)sc2c1`, with 10% (active); and `S=c1[nH]c2cc(Cl)ccc2s1`, with 93% (active); and `Nc1nnc(SCC(=O)OCc2ccc(F)cc2)s1`, with -27% (inactive). Regarding `CC(C)COn1c(=S)[nH]c2ccccc2c1=O`, the activity increase over dofetilide control, less the hit threshold was 18% (active). Then `O=C(NNC(=O)c1ccc(Cl)cc1Cl)c1cnccn1`, with -16% (inactive); and `CC1=[N+]([O-])C(C)(C)C(c2ccc(Br)cc2)=[N+]1[O-]`, with -3% (inactive); and `CCN(CC)C(=S)NC(=O)c1ccc(Cl)cc1Cl`, with 11% (active).

In the case of `Fc1ccccc1-c1n[nH]c(=S)n1C1CC1`, the activity increase over dofetilide control, less the hit threshold is -4% (inactive).

On to `CC(C)c1ccc2c(c1)c(SC(C)(C)C)c(CC(C)(C)C(=O)O)n2Cc1ccc(Cl)cc1`, for which the activity increase over dofetilide control, less the hit threshold is -9% (inactive). `O=C(CN1C(=O)NC(Cc2ccccc2)C1=O)Nc1ccccc1OC(F)F` (stereo unspecified): the activity increase over dofetilide control, less the hit threshold is -10% (inactive).

In the case of `Cc1ccc(C(C)NC(=O)c2ccc3c(c2)OCO3)cc1C` (stereo unspecified), the activity increase over dofetilide control, less the hit threshold was 0% (inactive).

For the compound `COc1ccc(NC(=O)C(=O)NNC(=O)c2cccs2)c(OC)c1`, the activity increase over dofetilide control, less the hit threshold is 28% (active). To `Cc1cccc(C(=O)NNC(=S)NC(=O)c2ccccc2)c1` belongs -20% (inactive). Then `O=C(NC1CCCC1)c1ccc(Br)o1`, with -5% (inactive); and `Cc1csc(NC(=O)c2cc3c(s2)CCCC3)n1`, with -5% (inactive); and `Cc1ccc(NC(=O)COc2cccnc2[N+](=O)[O-])cc1S(=O)(=O)N1CCOCC1`, with -24% (inactive). For `COc1ccc(NC(=O)CNC(=O)c2cccs2)cc1Cl`, the activity increase over dofetilide control, less the hit threshold is -8% (inactive). As for `COc1ccc(C(=O)NNC(=O)C(=O)Nc2ccc(C)c(Cl)c2)cc1`, the activity increase over dofetilide control, less the hit threshold is 86% (active). Regarding `Cn1c(=O)c(-c2cc(=O)[nH][nH]2)c(O)c2ccccc21`, the activity increase over dofetilide control, less the hit threshold is 2% (active).

As for `Cc1nnc(SCc2cc(=O)oc3cc(O)ccc23)n1Cc1ccccc1`, the activity increase over dofetilide control, less the hit threshold was 12% (active). For the compound `COc1ccc(-c2cc(C(=O)N3CCCC3)no2)cc1OC`, the activity increase over dofetilide control, less the hit threshold is 0% (inactive).

With `O=C(CC(=O)c1ccccc1O)c1cccc(F)c1`, the activity increase over dofetilide control, less the hit threshold is -6% (inactive). For `Fc1ccc2nc(Nc3nc4c(F)cc(F)cc4s3)sc2c1`, the activity increase over dofetilide control, less the hit threshold was 4% (active). Then `CCn1c(O)c(N=NC(=O)CNC(=O)c2ccccc2F)c2ccccc21`, with -7% (inactive); and `O=C(CN1C(=O)S/C(=C\c2cccs2)C1=O)Nc1ccc(C(=O)O)c(O)c1`, with 12% (active). To `COc1ccc(CCN2C(=O)CSC2=S)cc1OC` belongs -16% (inactive). To `CCCCCOCC1CC(C/C(C)=N/Nc2nc(-c3ccccc3)cs2)C(=O)O1` (stereo unspecified) belongs -5% (inactive).

On to `COc1ccc(Cl)cc1N(C)C(=O)CCNC(=O)Cn1cnc2ccccc2c1=O`, for which the activity increase over dofetilide control, less the hit threshold was -11% (inactive).

In the case of `Cc1ccc(-n2c(=S)[nH]c3sc4c(c3c2=O)CCC4)cc1`, the activity increase over dofetilide control, less the hit threshold was -1% (inactive). For the compound `Cn1cc(CCC(=O)N2CCCC(Nc3ccc(F)cc3)C2)cn1` (stereo unspecified), the activity increase over dofetilide control, less the hit threshold was -13% (inactive).

In the case of `CCOC(=O)c1ccc(NC(=O)Cn2nnc(-c3ccccc3)n2)cc1`, the activity increase over dofetilide control, less the hit threshold is -19% (inactive).

`CCOc1ccc(/C=C2/SC(=O)NC2=S)cc1`: the activity increase over dofetilide control, less the hit threshold is 92% (active). On to `O=C(O)c1c2c(nc3ccccc13)/C(=C/c1cccc([N+](=O)[O-])c1)CCC2`, for which the activity increase over dofetilide control, less the hit threshold is -18% (inactive). For the compound `O=C(NC(=S)Nc1ccccc1Br)c1ccco1`, the activity increase over dofetilide control, less the hit threshold was -1% (inactive). Regarding `CCOC(=S)NC(=O)c1sc2ccccc2c1Cl`, the activity increase over dofetilide control, less the hit threshold was 40% (active). Turning to `CCOC(=O)c1sc(NC(=S)NC(=O)c2ccco2)nc1C`, the activity increase over dofetilide control, less the hit threshold was 7% (active). Then `O=C1C=C(Nc2cccc3cccnc23)c2ccccc2C1=O`, with -5% (inactive); and `O=C(COc1nsnc1N1CCOCC1)Nc1ccc(Cl)cc1`, with -21% (inactive); and `COc1ccc(-c2nn(-c3ccccc3)cc2C(=O)Nc2cccc(C(=O)O)c2)cc1[N+](=O)[O-]`, with -27% (inactive). Then `Fc1cccc2sc(Nc3nnc(-c4ccccc4)o3)nc12`, with 59% (active); and `COc1cc(OC)cc(C(=O)O/N=C(\N)c2cccc(C)c2)c1`, with -14% (inactive); and `C/C(=N/NC(=O)c1sc(NS(=O)(=O)c2ccccc2)nc1C)c1sc(N)nc1C`, with -15% (inactive). On to `Oc1c(N=NC(=S)Nc2ccccc2F)c2ccccc2n1Cc1ccccc1F`, for which the activity increase over dofetilide control, less the hit threshold is 19% (active). With `O=C(NN=C1c2ccccc2-c2ccccc21)c1ccccc1`, the activity increase over dofetilide control, less the hit threshold is -5% (inactive). To `O=C(NC(=S)N1CCN(c2ccccc2)CC1)c1ccccc1` belongs 16% (active); to `CC1=NN(C(=O)c2ccccc2Br)C(O)(c2ccc(Cl)cc2)C1` (stereo unspecified), -15% (inactive); to `COc1cc(-c2nnc(SCC(=O)O)n2-c2ccccc2)cc(OC)c1OC`, -9% (inactive). Then `Cc1cccc(OCC(=O)NCc2nc(-c3ccccc3)no2)c1`, with -13% (inactive); and `Cc1ccc(C(=O)COC(=O)C2CCC2)cc1`, with 4% (active).

Consider `C=CCNC(=O)c1onc(CSc2ccc(OC)cc2)c1C(=O)O`, for which the activity increase over dofetilide control, less the hit threshold is -11% (inactive). To `Cc1ccc(Oc2ccc(OCC(=O)NC(CC(C)C)C(=O)O)cc2)cc1` (stereo unspecified) belongs -20% (inactive); to `CCOC(=O)CSc1nnc(NC(=O)c2ccc3c(c2)OCO3)s1`, -22% (inactive).

As for `CC(C)c1ccc(NC(=O)C2CC3CCC2C3)cc1` (stereo unspecified), the activity increase over dofetilide control, less the hit threshold is -10% (inactive). As for `CCc1nnc(NC(=O)c2c(C)nn(-c3ccccc3)c2Cl)s1`, the activity increase over dofetilide control, less the hit threshold is -16% (inactive). Take `S=C(NCc1ccccc1)NCc1ccccc1Cl`: the activity increase over dofetilide control, less the hit threshold is -9% (inactive). Take `CCOc1ccccc1Nc1nc(-c2sc(C)nc2C)cs1`: the activity increase over dofetilide control, less the hit threshold was -9% (inactive). Turning to `COc1ccc(-n2c(=S)[nH]c3ccccc3c2=S)cc1`, the activity increase over dofetilide control, less the hit threshold is -12% (inactive). Then `O=C(NC(=S)Nc1cc(C(F)(F)F)ccc1N1CCOCC1)c1ccco1`, with 10% (active). `COc1ccc(S(=O)(=O)Nc2cccnc2)cc1`: the activity increase over dofetilide control, less the hit threshold was -11% (inactive). Then `O=C(NC(=S)N1CCCc2ccccc21)c1ccc([N+](=O)[O-])cc1`, with 11% (active); and `CCOc1ccc(N)c(SSc2cc(OCC)ccc2N)c1`, with -43% (inactive).

As for `CC(Oc1ccc(Cl)cc1Cl)C(=O)NC(=S)N1CCc2ccccc21` (stereo unspecified), the activity increase over dofetilide control, less the hit threshold was 36% (active). Then `COc1cccc(C(=O)NC(=S)Nn2cnnc2)c1OC`, with -14% (inactive); and `CCOc1cc(N2CCOCC2)c(OCC)cc1NC(=O)Cc1ccccc1`, with -2% (inactive). To `Cc1ccc(C(=O)NC(=S)Nc2ccccc2C(F)(F)F)cc1` belongs -6% (inactive); to `CCCn1c(SC(C)C(=O)N2CCOCC2)nc2ccc(Br)cc2c1=O` (stereo unspecified), -11% (inactive). To `COc1ccc(S(=O)(=O)Nc2ccc(Cl)cn2)c(C)c1C` belongs -9% (inactive); to `O=C(N/N=C/c1ccc(-c2ccccc2)o1)c1ccccc1O`, -1% (inactive); to `Cc1ccc(C)c(Cn2c(O)c(N=NC(=S)Nc3ccccc3F)c3ccccc32)c1`, -2% (inactive).

Take `CCN(CC)CCCNC(=O)c1cn(-c2cccc(OC)c2)c(=O)c2ccccc12`: the activity increase over dofetilide control, less the hit threshold was -16% (inactive). As for `Cc1cccc(/C=N/NC(=O)c2cc(Br)ccc2O)n1`, the activity increase over dofetilide control, less the hit threshold was 0% (inactive). Then `O=C(OCC(=O)N1CCOCC1)c1ccc(Cl)cc1[N+](=O)[O-]`, with -13% (inactive); and `O=C(OCCNc1ccc(C(F)(F)F)cc1[N+](=O)[O-])c1cc2ccccc2oc1=O`, with -10% (inactive).

Regarding `COCCN(C(=O)CSc1nnc(C)n1Cc1ccccc1)c1c(N)n(CC(C)C)c(=O)[nH]c1=O`, the activity increase over dofetilide control, less the hit threshold is 1% (active). Consider `COc1ccccc1-n1cnc2sc(C)c(C)c2c1=O`, for which the activity increase over dofetilide control, less the hit threshold was -6% (inactive). Then `C/C(=N\Nc1nc2ccccc2s1)c1ccc(Br)s1`, with -11% (inactive).

Take `O=C(NC(=S)Nc1ccc(N2CCOCC2)c(Cl)c1)c1sc2ccccc2c1Cl`: the activity increase over dofetilide control, less the hit threshold is 15% (active).

For `Cc1ccc(-c2nc3ccc(Cl)cc3c(=O)n2O)cc1`, the activity increase over dofetilide control, less the hit threshold is 78% (active). To `COc1ccc(S(=O)(=O)N2CCCC(C(=O)Nc3ccc(OC)c(OC)c3)C2)cc1` (stereo unspecified) belongs -22% (inactive); to `CCCNC(=O)N1CCN(S(=O)(=O)c2ccc(C)cc2)CC1`, -16% (inactive). Then `CCOc1ccc(CC(C(N)=O)C(N)=O)cc1`, with -12% (inactive). On to `Cc1oc(/N=C/c2ccc(F)cc2)c(C#N)c1C`, for which the activity increase over dofetilide control, less the hit threshold was -20% (inactive). For `CCc1ccc(NC(=O)C(=O)NNC(=O)COc2cccc(OC)c2)cc1`, the activity increase over dofetilide control, less the hit threshold was 14% (active). To `O=C(O)c1cc(NN=C2c3ccccc3-c3ccccc32)ccc1Cl` belongs -4% (inactive); to `O=c1[nH]n2c(=O)c3c([nH]c2c1N=Nc1ccccc1)CCC3`, -14% (inactive); to `Cc1cc(S(=O)(=O)NCC(C)C)ccc1OCC(=O)NCc1ccccn1`, -29% (inactive). On to `O=C(c1csc(Nc2ccccc2Cl)n1)N1CCCC1`, for which the activity increase over dofetilide control, less the hit threshold was 6% (active). Then `CC(C)c1nc2sc3c(=S)nc[nH]c3c2c2c1CCC2`, with 52% (active); and `CCCOc1ccc(OC(=O)c2ccc(Br)o2)cc1`, with 14% (active); and `Cc1ccc(C2=NN(C(=O)CCCC(=O)O)C(c3ccc4c(c3)OCO4)C2)cc1` (stereo unspecified), with -23% (inactive). On to `Cc1nnc(SCC(=O)Nc2nccs2)n1N`, for which the activity increase over dofetilide control, less the hit threshold was -22% (inactive).

As to `Cc1[nH]c(-c2ccccn2)nc(=S)c1Cl`, the activity increase over dofetilide control, less the hit threshold was 61% (active). To `N#Cc1c(N)c(C(=O)c2ccccc2)n2ccccc12` belongs -2% (inactive); to `CCOC(=O)C(C)Sc1nc2c(c(-c3cccs3)c1C#N)CCC2` (stereo unspecified), 1% (active).

Turning to `Cc1cc(C)c(-c2c(O)c3c(n(C)c2=O)CC(C)(C)CC3=O)c(C)c1`, the activity increase over dofetilide control, less the hit threshold is -16% (inactive). To `CCC1(C)Cc2c(sc3[nH]c(=S)n(Cc4ccccc4)c(=O)c23)CO1` (stereo unspecified) belongs 30% (active); to `Cc1ccc(Cl)cc1NC(=S)N/N=C/c1cccc2ccccc12`, -11% (inactive).

Consider `O=C(NC(=S)Nc1ccccc1Cl)c1csnn1`, for which the activity increase over dofetilide control, less the hit threshold was 79% (active).
